In all, about 16,000 compounds went through this assay and about 2,600 (16%) were called active. Roughly 20% stayed inconclusive and do not appear here. A selection follows. Values without a mark were called inactive. Calls follow the shape of the dose curve; as a rule, active = well fitted curve in the direction sought with a large enough effect; inconclusive = small, poorly fitted or top-dose-only effect, or effect the other way; inactive = no such curve, though single readings can be large or run the other way.
These compounds were tested against Cytochrome P450 2D6 (Homo sapiens) (UniProt P10635) (assay: Cytochrome panel assay with activity outcomes). Conditions: recombinant CYP, pro-luciferin dealkylation, luminescence, p450-cyp2d6; series mostly up to 57.1 µM.
% is scaled to controls: 0 for no effect and ±100 for the full control effect.

Chain of Cytochrome P450 2D6 (Homo sapiens) (P10635 whole entry, looked up): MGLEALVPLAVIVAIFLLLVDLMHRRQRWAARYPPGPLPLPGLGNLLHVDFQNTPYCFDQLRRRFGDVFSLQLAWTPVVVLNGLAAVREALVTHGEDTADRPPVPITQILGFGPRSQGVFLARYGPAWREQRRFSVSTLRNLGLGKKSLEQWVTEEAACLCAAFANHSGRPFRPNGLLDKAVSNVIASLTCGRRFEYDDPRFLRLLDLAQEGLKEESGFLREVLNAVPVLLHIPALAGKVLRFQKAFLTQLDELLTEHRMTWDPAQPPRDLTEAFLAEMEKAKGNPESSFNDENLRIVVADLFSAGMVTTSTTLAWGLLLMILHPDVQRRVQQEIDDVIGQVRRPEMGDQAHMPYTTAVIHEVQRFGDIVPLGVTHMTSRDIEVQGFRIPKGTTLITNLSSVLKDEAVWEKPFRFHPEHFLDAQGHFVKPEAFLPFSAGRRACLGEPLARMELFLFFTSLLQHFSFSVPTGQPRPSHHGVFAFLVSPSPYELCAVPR

| SMILES | activity, negative = inhibition | AC50 |
| --- | --- | --- |
| COC(=O)c1[nH]c2ccc(Br)cc2c1NC(=O)Oc1ccccc1 | – | inactive |
| CC(C)(C)c1ccc(O)c(CN(Cc2c(O)ccc3ccccc23)C2CCCCC2)c1 | – | 0.794 µM (active) |
| C=CCOc1c(Br)cc(CNc2ccc(NC(=O)C(C)C)c(OC)c2)cc1OC | – | inactive |
| COC(=O)/C=C/CSC1=N/C(=C/c2ccc(-n3cncn3)cc2)C(=O)N1 | – | 14.1 µM (active) |
| COCCNC(=O)c1cc(-c2cccc(OC)c2)on1 | – | inactive |
| C/C(CC(=O)NCc1ccco1)=N\NC(=O)Cc1ccccc1 | – | inactive |
| O=C(NCc1ccccc1)c1onc(CSc2ccc(F)cc2)c1C(=O)NCCCN1CCOCC1 | – | 10 µM (active) |
| CCOc1ccc(OCC)c(-c2c(=O)n(OCc3ccc(C(C)(C)C)cc3)c3ccccc3[n+]2[O-])c1 | – | inactive |
| CC(=O)N=c1sc(S(N)(=O)=O)nn1C | – | inactive |
| O=C(O)Cc1cc(Cl)ccc1O | 16.8% [at 11.4 µM] | – |
| OC[C@@H]1O[C@H](n2cnc3c(/C=C(\O)c4ccccc4)ncnc32)[C@H](O)[C@@H]1O | 3.57% [at 11.4 µM] | – |
| CO[C@@H]1/C=C\CC(=O)N[C@@H](C)C(=O)OC[C@@H](OC)[C@H](C)/C=C\CC(=O)OC[C@H]1C | 10.8% [at 11.4 µM] | – |
| O=c1[nH]c(SCc2ccccc2[N+](=O)[O-])nc2nc[nH]c12 | -3.83% [at 11.4 µM] | – |
| CC(=O)OCC(=O)[C@@]1(O)CC[C@@H]2[C@H]3CCC4=CC(=O)C=C[C@]4(C)[C@]3(F)[C@@H](O)C[C@@]21C | -1.72% [at 25.6 µM] | – |
| O=C1C(=O)N(c2cccc(Cl)c2)C(c2ccccc2[N+](=O)[O-])/C1=C(\O)c1ccccc1 (stereo not given) | – | inactive |
| CC(C)(C)S(=O)(=O)c1cnc2c(-c3ccc(F)cc3)cnn2c1N | – | inactive |
| O=S(=O)(/N=C(/Nc1ccc(F)cc1F)c1ccc(Cl)cc1)c1ccccc1 | – | inactive |
| O=C(OC1CCN(c2ncc(C(F)(F)F)cc2Cl)CC1)c1ccccc1 | – | inactive |
| COc1cc(/C=N/NC(=O)c2cccnc2)ccc1OC(=O)c1ccc2c(c1)OCO2 | – | inactive |
| CCOC(=O)C(C)Sc1ncc(OC)c(Sc2ccc(Cl)cc2)n1 (stereo not given) | – | inactive |
| C=CCNC(=O)CC(=O)N/N=C/c1cccc(Br)c1 | – | inactive |
| CCCCN=c1sc(C(=O)OC)cc(=O)n1CCCC | – | inactive |
| CC(C)(C)CC(=O)NC(=S)Nc1ccccc1C(F)(F)F | – | inactive |
| Cc1ccccc1C(C(=O)NC1CCCC1)N(C(=O)Cc1cccs1)c1ccc2c(c1)OCCO2 (stereo not given) | – | inactive |
| c1ccc(CN(CC2=NCCN2)c2ccccc2)cc1 | – | 2.51 µM (active) |

| SMILES | activity, negative = inhibition | AC50 |
| --- | --- | --- |
| COc1cc(/C=C(/C#N)c2nc3ccccc3[nH]2)ccc1OCC(=O)Nc1ccccc1C | – | inactive |
| Cc1ccc(COc2ccc(Br)cc2/C=N/O)cc1 | – | 17.8 µM (active) |
| CCOC(=O)N/N=C1/C[C@@H](O)[C@@H](O)[C@@H]2[C@@H]3C(=O)N(C(C)(C)C)C(=O)[C@H]3CC[C@H]12 | -1.55% [at 11.4 µM] | – |
| S=C(S)O[C@@H]1C[C@@H]2C[C@H]1[C@@H]1CCC[C@H]21 | – | inactive |
| O=C(Nc1ccccc1N1CCOCC1)c1ccccc1[N+](=O)[O-] | – | inactive |
| Cc1cccc(CNc2nc(-c3cccc(NS(C)(=O)=O)c3)nc3ccccc23)c1 | – | 12.6 µM (active) |
| Cc1cc(C(C)(C)C)c(OCCCN2CCOCC2)c(C(C)(C)C)c1 | – | 2 µM (active) |
| CC(=O)OCC1=C(C(=O)O)N2C(=O)[C@@H](NC(=O)Cc3cccs3)[C@@H]2SC1 | – | inactive |
| CCOC(=O)Cc1csc(NC(=S)NC(=O)c2ccc(F)cc2)n1 | – | inactive |
| O=C(Nc1cccc(-c2nc3ncccc3o2)c1)c1sc2cc(Cl)ccc2c1Cl | – | inactive |
| c1ccc(-c2cccc(N3CC4(CCNCC4)C3)c2)cc1 | – | 20 µM (active) |
| CO[C@H]1COC(=O)[C@@H](C)COC(=O)[C@@H](Cc2ccccc2)NC(=O)C/C=C\[C@H]1C | 0.386% [at 11.4 µM] | – |
| CC(C)NC[C@@H](O)COc1cccc2ccccc12 | – | inactive |
| CC(C)COc1ccc(C(=O)Nc2scc(-c3ccc(Cl)cc3Cl)c2C(N)=O)cc1 | – | inactive |
| O=C(NCc1ccc2c(c1)OCO2)C1CC(c2cccc(Br)c2)=NO1 (stereo not given) | – | 0.891 µM (active) |
| CN(C)Cc1ccccc1-c1cc(Nc2ccccc2)ncn1 | – | 12.6 µM (active) |
| COc1ccc(OC)c(C(=O)CN2C(=O)NC(C)(c3ccccc3)C2=O)c1 (stereo not given) | – | inactive |
| CCOC(=O)c1ccc(-c2ccc(/C=C(\C#N)C(=O)NCC3CCCO3)o2)cc1 (stereo not given) | – | inactive |
| O=c1[nH]c2cc([N+](=O)[O-])c([N+](=O)[O-])cc2[nH]c1=O | – | inactive |
| Cn1c(OCc2ccc3c(c2)OCO3)nc2c1c(=O)n(Cc1ccc(Cl)c(Cl)c1)c(=O)n2C | – | 5.01 µM (active) |
| NC(=O)c1ncn([C@@H]2O[C@@H](CO)[C@@H](O)[C@H]2O)c1O | – | inactive |
| Nc1nc(-c2cccs2)cs1 | – | inactive |
| CC(C)(C)NC(=O)C(c1ccccn1)N(C(=O)C1CSC(=O)C1)c1ccc(F)cc1 (stereo not given) | – | inactive |
| Cn1cnc([N+](=O)[O-])c1Sc1nc(N)nc2c1ncn2Cc1ccccc1 | 15.1% [at 11.4 µM] | – |
| CC(=O)OC[C@@H]1O[C@H](CCO/N=C(\C)CCN2CCCc3nc(C)c(C)cc32)C=C[C@@H]1OC(C)=O | -15.6% [at 11.4 µM] | – |

| SMILES | activity, negative = inhibition | AC50 |
| --- | --- | --- |
| CC(C)CNS(=O)(=O)c1cc(C(=O)N2CC(C)OC(C)C2)c(Cl)cc1Cl (stereo not given) | – | inactive |
| O=C(c1ccncc1)N1CCC[C@@]2(CCN(c3ncccn3)C2)C1 | – | inactive |
| NC(=O)N[C@H]1NC(=O)NC1=O | – | inactive |
| CCOC(=O)N/N=C/c1ccc(F)cc1 | – | inactive |
| Cc1cccc(CNc2ncnc3ccc(-c4c(C)noc4C)cc23)c1 | – | 15.8 µM (active) |
| O=C1C(O)=C(O)C(=O)C(O)=C1O | 3.02% [at 25.6 µM] | – |
| CN(C)c1ccc(-c2cc(-n3ccnc3)ncn2)cc1 | – | 7.94 µM (active) |
| O=C(O)/C=C\[C@H](O)c1ccc(Cl)cc1 | – | inactive |
| COc1c(C)c2c(c(O)c1C/C=C(\C)CCC(=O)O)C(=O)OC2 | – | inactive |
| CO/N=C(\C(=O)N[C@@H]1C(=O)N2C(C(=O)[O-])=C(C[N+]3(C)CCCC3)CS[C@@H]12)c1csc(N)n1 | – | inactive |
| CCn1c2ccccc2c2nnc(NCCCO)nc21 | 3.89% [at 11.4 µM] | – |
| CCC/C=C(\CCC)C(NS(=O)(=O)c1ccc(Cl)cc1)c1ccc(C(=O)OC)cc1 (stereo not given) | – | inactive |
| CS(=O)(=O)c1ccc(Cn2c3c(c4cc(F)cc(F)c42)CCC[C@H]3CC(=O)O)cc1 | – | inactive |
| COc1cc(NC(=O)c2cc3nc(-c4ccccc4)cc(-c4ccccc4)n3n2)cc(OC)c1OC | – | inactive |
| COc1ccccc1-c1nc(NCCNC(C)=O)c2ccccc2n1 | – | 6.31 µM (active) |
| COC(=O)c1nnn(Cc2ccccc2)c1N | – | inactive |
| O=C(O)CCC(=O)N1CCN(c2ccccn2)CC1 | – | inactive |
| Cc1ccc(Sc2ccc(NC(=O)c3ccc(S(C)(=O)=O)cc3Cl)cc2)cc1 | – | inactive |
| Nc1ccn([C@H]2O[C@@H](COP(=O)(O)O)[C@@H](O)[C@H]2O)c(=O)n1 | 0.248% [at 11.4 µM] | – |
| COCC(=O)Nc1ccc(-c2cn3cccnc3n2)cc1 | – | inactive |
| COc1cccc(Cn2c(=O)c(-c3cc(F)cc(F)c3)nc3cnc(N(C)C)nc32)c1 | – | inactive |
| Cc1ccc(SCN2CCCCC2)cc1 (tested in a mixture with another compound) | -7.47% [at 11.4 µM] | – |
| C[C@@H]1O[C@H](O[C@@H]2[C@H](C)O[C@H](O[C@@H]3[C@H](C)O[C@H](O[C@H]4CC[C@]5(C)[C@@H](CC[C@@H]6[C@H]5C[C@@H](O)[C@]5(C)[C@@H](C7=CC(=O)OC7)CC[C@]65O)C4)C[C@@H]3O)C[C@@H]2O)C[C@H](O)[C@@H]1O | – | inactive |
| CCOC(=O)c1c(C)c(C(=O)N2CCN(C(=O)c3ccco3)CC2)c(C)n1C | – | inactive |
| O=c1oc2c(Cl)cc(Cl)cc2cc1-c1nnc(Nc2ccccc2F)s1 | – | inactive |

| SMILES | activity, negative = inhibition | AC50 |
| --- | --- | --- |
| CC1(C)OC(=O)N(Cc2ccco2)C1(C)O (stereo not given) | – | inactive |
| CC(=O)OC1COC(N2CCc3cc([N+](=O)[O-])ccc32)C(OC(C)=O)C1OC(C)=O (stereo not given) | – | inactive |
| CCN(CC)CCN1c2ccccc2Sc2ccc3ccccc3c21 | – | 0.631 µM (active) |
| COCC(=O)N1CCC[C@@]2(CCN(C(c3ccccc3)c3ccccc3)C2)C1 | – | 6.31 µM (active) |
| CCCCCN(CCCCC)C(=O)[C@H](CCC(=O)O)NC(=O)c1ccc(Cl)c(Cl)c1 | – | inactive |
| CN(C)c1ccc(NC(=O)c2cccc(N3C(=O)C4C5C=CC(C5)C4C3=O)c2)cc1 (stereo not given) | – | inactive |
| C[C@@H](CCC(=O)O)C(=O)O | 1.74% [at 11.4 µM] | – |
| O=C(NC1CCCc2ccccc21)c1ccc(=O)[nH]c1 (stereo not given) | – | 28.2 µM (active) |
| O=C(N1CCOCC1)N1CCN(c2ccccc2)CC1 | – | inactive |
| CC(C)NC(=O)N1CCC2(CC1)CCN(C(=O)c1ccncc1)CC2 | – | inactive |
| CC(=O)OCC(=O)[C@@]1(O)[C@H](C)C[C@@H]2[C@H]3CCC4=CC(=O)C=C[C@]4(C)[C@]3(F)[C@@H](O)C[C@@]21C | 5.29% [at 25.6 µM] | – |
| CCOC(=O)CSc1cc(CS(=O)c2ccc(Cl)cc2)nc(-c2ccccc2)n1 (stereo not given) | – | 14.1 µM (active) |
| CCOC(=O)[C@H](CCc1ccccc1)N[C@@H](C)C(=O)N1CCC[C@H]1C(=O)O | – | inactive |
| NS(=O)(=O)c1ccc(N=Nc2ccc[nH]c2=O)cc1 | -6.28% [at 11.4 µM] | – |
| Cc1cc2c(c(=O)o1)[C@@H](O)[C@H]1O[C@@H]1C2=O | 3.46% [at 11.4 µM] | – |
| CCNc1ncc2nc(-c3ccccc3)c(=O)n(C)c2n1 | – | inactive |
| Cc1nc(S(=O)(=O)N(C)c2ccccc2)c(C#N)c(C)c1Cl | – | inactive |
| Cc1ccc(NC(=O)Nc2ncccc2C)cc1 | – | inactive |
| COc1cc(OC)c2c(c1)C(=O)c1cc(OC)cc(OC)c1C2=O | – | inactive |
| CN(C)Cc1ccccc1-c1nc(NCc2cccs2)c2ccccc2n1 | – | 20 µM (active) |
| CCOc1nc(NC(C)C)nc(NC(C)C)n1 | – | inactive |
| CN1CCN(c2ncc3nc(-c4cc(F)cc(F)c4)c(=O)n(CCc4ccccc4)c3n2)CC1 | – | inactive |
| CCCCc1ccc(-c2csc(/C(C#N)=C/c3ccc(C)o3)n2)cc1 | – | inactive |
| O=C(Nc1cccc(Br)c1)/C(=C\c1cccnc1)NC(=O)c1ccco1 | – | inactive |
| CC1(C)C(=O)C(c2ccccc2)=C2CN3C(=O)N(CCc4ccccc4)C(=O)C3(Cc3ccc(C(F)(F)F)cc3)C=C21 (stereo not given) | – | inactive |

Reference: PubChem BioAssay AID1851 (National Center for Advancing Translational Sciences (NCATS), 2009)
